Unmarked numbers belong to inactive results. Results filed as inconclusive are left out. Activity calls are given as the source filed them. Unless noted, the call rests on the fitted dose curve; in most records, active means well fitted activation curve with a large enough effect in the main read-out, with a control signal flat (not every such curve was filed as active); inconclusive means small, poorly fitted or top-dose-only effect, or effect the other way, or a change in a side signal; inactive means flat fitted curve, though single readings scatter.

Experimental findings from PubChem BioAssay (NCATS) are described below.

Sequence of 3',5'-cyclic-AMP phosphodiesterase 4B (Homo sapiens) (Q07343 whole entry, looked up): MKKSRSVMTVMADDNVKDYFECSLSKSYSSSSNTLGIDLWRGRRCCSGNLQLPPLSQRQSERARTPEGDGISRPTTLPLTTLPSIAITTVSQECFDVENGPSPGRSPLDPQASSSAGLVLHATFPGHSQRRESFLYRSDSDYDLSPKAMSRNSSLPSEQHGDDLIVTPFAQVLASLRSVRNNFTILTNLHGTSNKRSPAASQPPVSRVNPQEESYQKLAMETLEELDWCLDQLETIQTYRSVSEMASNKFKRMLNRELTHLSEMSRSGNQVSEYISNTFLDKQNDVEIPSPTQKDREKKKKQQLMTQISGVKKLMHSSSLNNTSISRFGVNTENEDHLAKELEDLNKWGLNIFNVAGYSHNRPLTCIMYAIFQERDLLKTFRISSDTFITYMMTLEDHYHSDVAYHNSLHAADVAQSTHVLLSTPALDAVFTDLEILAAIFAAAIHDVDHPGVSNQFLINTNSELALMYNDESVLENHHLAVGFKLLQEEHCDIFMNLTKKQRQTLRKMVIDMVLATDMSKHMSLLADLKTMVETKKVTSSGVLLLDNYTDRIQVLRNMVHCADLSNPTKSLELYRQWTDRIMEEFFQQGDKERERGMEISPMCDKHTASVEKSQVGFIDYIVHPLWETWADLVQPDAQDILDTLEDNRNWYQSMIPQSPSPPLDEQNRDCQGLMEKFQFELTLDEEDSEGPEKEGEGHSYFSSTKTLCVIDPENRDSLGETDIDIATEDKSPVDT

The target of the first test is 3',5'-cyclic-AMP phosphodiesterase 4B (Homo sapiens) (UniProt Q07343). Nature of the test: qHTS Assay for Inhibitors of PDE-IV (AID 607). Further: potency means the concentration at half of the fitted maximal effect. On activation (PDE inhibition): % of control where 0% means no effect. To be noted: HEK293 ACTOne CNG channel cells, membrane potential fluorescence; series mostly up to 22.9 µM; activation (PDE inhibition): at the top concentration. The essentials:
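The readout is membrane depolarisation from a cAMP-sensing CNG channel, detected with a potential dye at ex 535/em 590. Cells were HEK293-derived (endogenous PDE-IV) at 1000 cells/well, titrated up to 22.9 uM final.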
`C[N+](C)(C)CCOC(=O)CBr`: the “activation (PDE inhibition)” value was -2.25%.
Still for that read-out and setting: next, `N#CCCN`: 0.0285%; `C[N+]1(C)CCN(c2ccccc2)CC1`: 3.92%.
Still for that read-out and setting: next, `Clc1cc(I)cc(Cl)c1NC1=NCCN1`: 19.6%; `O=P(O)(O)C(Cl)(Cl)P(=O)(O)O`: 8.38%.
On the same count and under the same terms, next, `OCc1cnc[nH]1`: 12.2%.
On to `NC(=O)c1cc(N2CC2)c([N+](=O)[O-])cc1[N+](=O)[O-]`, for which the “activation (PDE inhibition)” value is -14.3%.
As for `CCCn1c(=O)c2[nH]c(C3CCCC3)nc2n(CCCOC(=O)c2ccc(S(=O)(=O)F)cc2)c1=O`, the Potency is 1260 nM (active).
Take `COc1ccc2[nH]c3c(c2c1)CCNC3`: the “activation (PDE inhibition)” value is -22.4%.
With `CCCN(CCC)[C@@H]1CCc2cccc(O)c2C1`, the Potency entry was “inactive”.
With `C[C@@H]1[C@@H]2Cc3ccc(O)cc3[C@@]1(C)CCN2CC1CC1`, the “activation (PDE inhibition)” value was 4.8%.
Same read-out and setting: then `CCC1(C)CC(=O)NC(=O)C1`, with 13%; and `CN(N=O)c1ccc(O)c(O)c1`, with -10.7%; and `O=c1ccc2[nH]cc(C3=CCNCC3)c2[nH]1`, with -23.7%.
Same read-out and setting: next, `CP(=O)(O)C1=CCNCC1`: -4.67%; `Clc1ccc(N2C[C@H]3CC[C@@H](C2)N3)nn1`: 1.08%.
As to `CCCN(CCC)[C@H]1CCc2c(F)ccc(O)c2C1`, the Potency entry is “inactive”.
On the same count and under the same terms, then `NCCc1c[nH]c2ccc(C(N)=O)cc12`, with “inactive”.
For `CC(C)NP(=O)(NC(C)C)OP(=O)(NC(C)C)NC(C)C`, the “activation (PDE inhibition)” value is -5.85%.
Still for that read-out and setting: next, `NCCc1ccc(S(=O)(=O)F)cc1`: 4.67%; `Cc1[nH]c2ccc(O)cc2c1CCN`: -2.98%; `NC(=O)CI`: -5.24%.
Still for that read-out and setting: next, `O=[N+]([O-])c1ccc2nc(N3CCNCC3)ccc2c1`: -10.4%.

Test system in a further test: not listed separately
Description: Cellular Toxicity (caspase-3) HepG2 (AID 654; active means well fitted activation curve with a large enough effect;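 further: cells exposed to compound for 16 hours before reading; 0% = DMSO alone and 100% = caspase signal from 100 µM tamoxifen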). The settings on record: HepG2 caspase-3 activation, luminescence, 0% = DMSO only, 100% = tamoxifen; series mostly up to 92.2 µM; caspase-3 activation: at the top concentration. The procedure, abridged: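 Caspase 3/7 activation is measured as a luminescence increase (aminoluciferin substrate) after 16 h compound exposure of human hepatocarcinoma HepG2 cells. AC50 values are Hill fits, scaled between DMSO baseline and 100 uM tamoxifen stimulation.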
As for `ClC(Cl)(Cl)Cl`, the outcome was inactive.
`O=[N+]([O-])c1ccc(F)c([N+](=O)[O-])c1`: the “caspase-3 activation” value is -3.78%.
Regarding `O=C(O)C(Cl)(Cl)Cl`, the outcome was inactive.
For `CCCCCCCCOC(=O)c1ccccc1C(=O)OCCCCCCCC`, the “caspase-3 activation” value was 0.249%.
Still for that read-out and setting: next, `CCCCCl`: 3.32%; `O=Cc1ccco1`: 0.944%.
Consider `O=[N+]([O-])c1ccccc1`, for which the “caspase-3 activation” value is -0.245%.
Same read-out and setting: then `O=CC=O`, with 0.29%; and `Clc1ccccc1Cl`, with 0.678%.
On the same count and under the same terms, then `C[C@H]1CC[C@@H]2[C@@H](C)[C@H]3[C@H](C[C@H]4[C@@H]5CC=C6CC(O[C@@H]7O[C@H](CO)[C@H](O)[C@H](O[C@@H]8O[C@H](CO)[C@@H](O)[C@H](O)[C@H]8O)[C@H]7O[C@H]7O[C@@H](C)[C@H](O)[C@@H](O)[C@H]7O)CC[C@]6(C)[C@H]5CC[C@]34C)N2C1` (some centres not stated), with -3.35%.
Turning to `S=C=S`, the “caspase-3 activation” value is 0.0255%.
Still for that read-out and setting: next, `ClCC1CO1` (configuration not stated): -0.225%; `Oc1cc(Cl)c(Cl)cc1Cl`: -0.767%.
The same measure, in the same setting: next, `COC1=CC(=O)O[C@@H](/C=C/c2ccccc2)C1`: -1.11%.
